Measurements reported in PubChem BioAssay AID684 (PCMD, 2007).
Out of some 62,000 compounds screened, about 95 (0.2%) were called active. Cut-off read from the data, not from the text of the source: active = inhibition above about 20% (passing the limit was not always enough); inactive = the rest. Only a selection was taken, and actives are over-represented in it overall. Where a SMILES comes first, the peptide text is derived from it. [ ]: non-standard residue; d: D form. ξ: configuration not given here. ξV = CC(C)C(N)C(=O)O

biological target: Coagulation factor XII (Homo sapiens) (UniProt P00748); assay: human factor XIIa inhibitors, primary screen, biochemical, pooled compound mixtures, fluorogenic substrate (AID 684); conditions: purified FXIIa, at 5 µM, hits give high values;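 note: 0% = enzyme without compound and 100% = no enzyme blank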
Sequence (P00748 20-372 limits assumed): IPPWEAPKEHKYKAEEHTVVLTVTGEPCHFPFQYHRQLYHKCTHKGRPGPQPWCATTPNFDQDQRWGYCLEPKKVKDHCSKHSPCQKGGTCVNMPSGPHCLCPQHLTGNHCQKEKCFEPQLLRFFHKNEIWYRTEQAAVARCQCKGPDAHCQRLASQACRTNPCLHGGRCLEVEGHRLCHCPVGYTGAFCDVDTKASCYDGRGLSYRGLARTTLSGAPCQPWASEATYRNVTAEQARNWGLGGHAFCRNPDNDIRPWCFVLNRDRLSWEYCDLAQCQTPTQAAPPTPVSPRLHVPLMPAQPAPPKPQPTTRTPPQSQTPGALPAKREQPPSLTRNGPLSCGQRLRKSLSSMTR
Sequence (P00748 373-615 limits assumed): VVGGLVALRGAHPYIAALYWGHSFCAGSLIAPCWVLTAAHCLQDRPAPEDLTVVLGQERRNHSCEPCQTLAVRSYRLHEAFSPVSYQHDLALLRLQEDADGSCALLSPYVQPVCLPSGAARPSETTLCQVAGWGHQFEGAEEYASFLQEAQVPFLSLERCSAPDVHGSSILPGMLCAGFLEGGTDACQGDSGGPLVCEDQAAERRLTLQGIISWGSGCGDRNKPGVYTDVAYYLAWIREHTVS

inhibition, inactive:
CC(c1ccco1)N(C(=O)c1ccc(S(=O)(=O)N2CCCCC2)cc1)c1ccccn1 (stereo not drawn) 12%
CC(=O)Nc1ccc(S(=O)(=O)Nc2nc3n(n2)C(c2ccccc2)CC(=O)N3)cc1 (stereo not drawn) -18.2%
COc1cccc(Nc2nnc(SCC(=O)N3CC(C)OC(C)C3)s2)c1 (stereo not drawn) -0.74%
CCOC(=O)c1cc2c(n(-c3ccc(C)cc3)c1=O)CCCC2=O 6.98%
Cc1ccc(SCc2cc(=O)[nH]c(N3CCCCC3)n2)cc1 3.87%
CCN(CC)c1ccc2cc(C(=O)O)c(=O)oc2c1 -2.87%
COc1ccc(C(=O)c2oc3ccc(Br)cc3c2NC(C)=O)cc1 1.19%
CCCOC(=O)c1[nH]c2c(c1C)C(=O)CC(c1cc(OC)c(OC)c(OC)c1)C2 (stereo not drawn) 3.98%
CCCn1c(SCC(=O)N2CCc3ccccc32)nnc1-c1ccncc1 -0.835%
COc1ccc(S(=O)(=O)N2CCCC(C(=O)Nc3ccc(NC(=O)c4ccccn4)cc3)C2)cc1 (stereo not drawn) 9.91%
Cc1ccnc(SCCn2c(N(C)Cc3ccccc3)nc3c2c(=O)n(C)c(=O)n3C)n1 5.5%
COC(=O)c1oc2ccc(Br)cc2c1NC(C)=O 8.62%
Cc1cccc(NC(=O)CSc2nnc(NC(=O)CN3CCOCC3)s2)c1 0.94%
CN(C)CCOC(=O)C(c1ccccc1)C1(O)CCCC1 (stereo not drawn) 2.14%
CCOC(=O)N1CCN(S(=O)(=O)c2cc(Br)cc3c2N(C(=O)C2CC2)CC3)CC1 2.7%
OCCNCCCCOc1ccccc1F -11.6%
CCCC1CC(C)(C(=O)Cn2[nH]c(=O)ccc2=O)OC1=O (stereo not drawn) -1.01%
CC12CCC(C(=O)N3CCN(c4ncccn4)CC3)(c3nc4ccccc4nc31)C2(C)C (stereo not drawn) 11.8%
CCN1C(=O)/C(=C\N2CCN(c3ccccc3)CC2)SC1=S 4.83%
COc1ccc(N2C(=O)C3CCCN3C2c2cc(OC)c(OC)cc2OC)cc1 (stereo not drawn) -16.1%
O=C1Nc2ccccc2C12Nc1ccccc1S2 (stereo not drawn) -1.23%
CCCn1nnc2sc3c(c2c1=O)CCC(C)C3 (stereo not drawn) 1.96%
Cn1c(=O)c2[nH]c(NCC3CCCO3)nc2n(-c2ccccc2)c1=O (stereo not drawn) -14.8%
COc1cc(OC)c(C(=O)Nc2ccc(N(C)C)cc2)cc1OC 6.85%
C=CCn1cnc2scc(-c3ccccc3)c2c1=O 12.3%
CCCN(c1ccc(C(C)C)cc1)S(=O)(=O)c1c(C)[nH]c(=O)[nH]c1=O -19%
c1csc(CN2CCN(Cc3cccs3)C2c2cccs2)c1 -13.3%
CCO/C([O-])=N/c1c[n+](N2CCOCC2)no1 3.21%
Cc1nn(-c2cc(Cl)ccc2N)c(=O)c2ccccc12 4.62%
C=CCn1c(=O)c2ccccc2n2c(SCC(=O)N3CCCc4ccccc43)nnc12 -6.74%
COC(=O)C1=CN(C)C=C(C(=O)OC)C1c1ccc(Cl)cc1Cl -3.3%
COc1ccc(C2C3=C(CC(C)(C)CC3=O)Oc3ncn4nc(-c5cccnc5)nc4c32)cc1OC (stereo not drawn) 10.1%
COc1ccc(N2CCN(CCNC(=O)c3nnc(Cc4c(F)cccc4Cl)o3)CC2)cc1 10.3%
CCCC(C)n1[nH]c(=O)c2c(C)cc(C)nc21 (stereo not drawn) 3.26%
CCS(=O)(=O)n1nc(-c2ccccc2)nc1SCc1ccccc1 6.08%
CCOC(=O)N1CCN(C(=O)Cc2ccc(-n3c(=S)[nH]c4ccccc4c3=O)cc2)CC1 7.08%
CC1(C)C2CCC1(C)C(OC(=O)CCn1ccnc1)C2 (stereo not drawn) 3.17%
CCCNC(=O)C1CC(=O)N(c2ccc(OCC(=O)Nc3cccc(C)c3C)cc2)C1 (stereo not drawn) 4.39%
Cc1c(NC(=O)c2coc(=O)c(Br)c2)c(=O)n(-c2ccccc2)n1C -0.015%
CCCCOC(=O)Nc1nccs1 0.87%
O=C(COc1ccccc1)N1CCc2ccccc2C1 9.32%
N#Cc1c(N)sc2c1CCN(C(=O)OCc1ccccc1)C2 -18%
Cc1ccc(C(c2sc3nc(C)nn3c2O)N2CCN(c3ccc(F)cc3)CC2)cc1 (stereo not drawn) 3.33%
CCOC(=O)Cc1csc(NC(=O)C(C)(C)C)n1 3.6%
O=C1C(=O)N(CCN2CCOCC2)C(c2ccccn2)/C1=C(/O)c1ccc(Cl)cc1 (stereo not drawn) 5.72%
O=S(=O)(c1ccccc1)N(CC(O)CN1CCCCC1)c1ccccc1 (stereo not drawn) 10.6%
CCn1c(SCC(=O)c2ccc(Cl)s2)nnc1-c1cccs1 7.99%
Cc1ccc2c(c1)C(O)(CC(=O)c1cccnc1)C(=O)N2 (stereo not drawn) 10.7%
COc1ccc(Cn2cccc(NC(=O)Nc3ccc(C#N)cc3)c2=O)cc1 10.3%
O=C(Nc1c(Cl)cccc1Cl)C1CCC1 -1.33%
Cn1cc(S(=O)(=O)N2CCC(Cc3ccccc3)CC2)c(=O)n(C)c1=O -15.8%
CC(=O)Oc1ccc2c(C)c(CC(C)O)c(=O)oc2c1 (stereo not drawn) 9.88%
C=CCn1c(COc2ccccc2F)nnc1SCC(=O)N1CC(=O)Nc2ccccc21 1.16%
O=C1CC(Cc2ccccc2)C(=O)N1c1ccc(Cl)cn1 (stereo not drawn) -17.9%
Cc1ccc(CN2C(=O)CCC2C(=O)NCCCN2CCCCC2C)cc1 (stereo not drawn) 5.07%
CC(C)c1ccc(N2CC(C(=O)Nc3nccs3)CC2=O)cc1 (stereo not drawn) 3.69%
COCCNC(=O)COc1ccc(C)c(C)c1 1.93%
COCCNC(=O)c1ccccc1-c1nc(-c2ccccc2Cl)no1 6.16%
COc1ccc2c(c1)C(C)=CC(C)(C)N2C(=O)CNCc1ccc2c(c1)OCO2 17%
CC(Sc1sc(=S)sc1SC(C)C(=O)O)C(=O)O (stereo not drawn) 0.39%
Cc1cccc(CSc2nnc(Cn3c(=O)sc4ccccc43)n2C)c1 0.99%
CC(C)CCNc1nc(N2CCCC2)c2c(c1C#N)CCN(C)C2 -51.8%
N#CCCN1CCN(S(=O)(=O)c2ccc(S(=O)(=O)NC3CCCCC3)cc2)CC1 4.97%
Cc1ccc(S(=O)(=O)C2(S(=O)(=O)c3ccc(C)cc3)CCCC2)cc1 5.75%
CCOC(=O)c1sc(NC(=S)n2cc(C)cn2)c(C(=O)OCC)c1C 7.4%
COCC(C)N=CC1=C(O)CC(C)(C)CC1=O (stereo not drawn) 3.32%
CC(C)Oc1ccc(C2NC(=O)NC2=O)cc1 (stereo not drawn) -16.2%
CCN(CC)P(=O)(C(NC(=O)OC)C(F)(F)C(F)(F)C(F)(F)C(F)F)N(CC)CC (stereo not drawn) 0.97%
COC(=O)c1cc(C(=O)OC)cc(N2C(=O)CC(N3CCN(c4ccccc4)CC3)C2=O)c1 (stereo not drawn) 7.93%
CCOC(=O)c1ccc(N2C(=O)CC(Sc3nc(O)c(CC)c(=O)[nH]3)C2=O)cc1 (stereo not drawn) -16.1%
CCCCC(=O)N(c1ccc(OC)cc1)C1C=CS(=O)(=O)C1 (stereo not drawn) 4.62%
CCCN1C(=O)C(NS(=O)(=O)c2ccc(N)cc2)(C(F)(F)F)C(C(=O)OC)=C1C (stereo not drawn) 4.13%
Cc1ccccc1C(OCC(O)CN1CCCCC1CCO)c1ccccc1 (stereo not drawn) 4.15%
CCOC(=O)c1cccc(NC(=O)CCn2nnc3ccccc32)c1 -0.18%
COc1ccc(C2/C(=C(/O)c3ccccc3)C(=O)C(=O)N2c2ncccn2)cc1OC (stereo not drawn) 2.12%
O=C(c1ccc(-n2cnnn2)cc1)N1CCN(C(c2ccccc2)c2ccccc2)CC1 1.76%
Cc1ccc(-n2ncc3c2ncn2nc(-c4ccco4)nc32)c(C)c1 0.945%
c1c2c(cc3sc(N4CCCCC4)nc13)OCCO2 -2.49%
CS(=O)(=O)N(CC(=O)N1CCN(c2cccc(Cl)c2)CC1)c1ccccc1 1.3%
Cn1c(=NC(=O)C2CC2)sc2cc(F)cc(F)c21 6.96%
CCC(C)Sc1nc2c(c(=O)[nH]c(=O)n2C)n1CC(O)COc1cccc2ccccc12 (stereo not drawn) -0.685%
CSc1ccc(NC(=O)N2CC(C)OC(C)C2)cc1 (stereo not drawn) 7.45%
CCN1CCN(c2c(Cl)cccc2NC(=O)c2ccc(Br)o2)CC1 10.2%
COc1cccc(-c2nnc(N(C)C(=O)c3ccno3)s2)c1 7.52%
COc1ccc(S(=O)(=O)N2CCN(c3ncnc4c(-c5ccccc5)nsc34)CC2)cc1 4.31%
CCCn1c(SCC(N)=O)nnc1C(C)C -14.3%
CCn1c(SCC(=O)Nc2ccc3c(c2)OCCO3)nc2c(c1=O)SC(C)C2 (stereo not drawn) 11.3%
Cn1c2c(c(=O)n(C)c1=O)CN(Cc1ccco1)CN2 -0.485%
Cc1cc2ccccc2n2c(SCC(=O)N3CCN(C(=O)c4ccco4)CC3)nnc12 -6.12%
O=C(CNC(=O)c1ccc(Cl)cc1Cl)NCC(=O)Nc1ccccc1N1CCOCC1 6.48%
CC(NC(=O)c1ccc(Cl)cc1)C(=O)N1CCCCC1 (stereo not drawn) 6.69%
CC(C)C[C@H](NC(=O)NCCc1ccc(Cl)cc1)C(=O)O 5.46%
CCOc1ccc(CCNC(=O)C2CCN(c3ccc(N4CCOCC4)nn3)CC2)cc1OCC -15.4%
Cc1cc(N(C)C)cc(C)[n+]1[O-] -12%
CC(=O)NC(C(=O)NCC(N)=O)C(C)C (stereo not drawn) (Ac-[ξV]-Gly-NH2) 1.26%
COc1ccc2c3c(c(=O)oc2c1OCC(=O)C(C)(C)C)CCCC3 12.2%
C/C(=C\C(=O)c1ccccc1)Nc1cccc(O)c1 2.12%
O=C(CN1CCN(S(=O)(=O)/C=C/c2ccccc2)CC1)NC(=O)NCc1ccco1 -1.11%
CC(=O)Oc1ccc(C)cc1N1C(=O)c2ccc(C(=O)O)cc2C1=O 9.34%
O=C1CCC(=O)N1CCOP1(=O)COc2ccccc2OC1 2.03%
Cc1nc2ccc(S(=O)(=O)NCC(=O)NCCN3CCCCC3C)cc2s1 (stereo not drawn) 9.34%
Cc1nc2ccc(NC(=O)N3CCC(c4ccccc4)C3)cc2nc1C (stereo not drawn) -16.9%
O=C(c1cc(-c2ccccc2O)on1)N1CCCC1 -13.8%
CCOc1ccc(CCNC(=O)C(CC)n2nc(C)n3c(cc4sccc43)c2=O)cc1OCC (stereo not drawn) 8.5%
C=CCn1c(CSc2nc3ccccc3s2)nnc1SCC(=O)NCc1ccco1 -0.43%
CCOC(=O)CCC(=O)OCC(=O)NC(C)C1CC2CCC1C2 (stereo not drawn) 20.1%
Cc1ccc(Nc2cc(=O)n(C3CCCCC3)c(=O)[nH]2)cc1C 5.68%
COCc1cc(C)nc(Nc2cc(C)ccc2C)c1C#N 1.73%
O=C(CN1CCOCC1)Nc1cc(Cl)ccc1Cl 17.8%
CCCn1c(C(O)c2ccc(OCC)cc2)nc2ccccc21 (stereo not drawn) 4.63%
CCOC(=O)c1cc2occc2n1CC(=O)N1CCN(C(=O)c2ccco2)CC1 9.63%

inhibition, active:
COc1cccc(NC(=O)CN(C)S(=O)(=O)c2ccc(C)cc2)c1 23%
CCN1C(=O)/C(=C\N2CCN(c3cccc(Cl)c3)CC2)SC1=S 20.4%
